± gives the standard deviation of the averaged measurements. Whole data set: some 25,000 sequences, median “ln(normalized median fluorescence intensity)” near 8.6, cut for the highest 2% near 10. Only a selection was taken, and the highest values are over-represented in it overall.

The test system of the assay is PfAP2-EXP AP2 domain (GST-tagged). Kind of assay: gcPBM binding intensity (ln(normalized median fluorescence intensity)); higher = stronger DNA binding. The essentials: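 Binding intensity is the highest Masliner-normalised natural-log median intensity over replicate spots in either probe orientation. To obtain it, GST-tagged P. falciparum DNA-binding domains made in E. coli were incubated for 1 h on an Agilent 4 × 180k array of primer-extended double-stranded 36-bp intergenic genomic probes plus negative controls. Detection used Alexa488 anti-GST antibody with scanning at 488 nm.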
For the sequence “TTTTTTTTTTTTTTTATAGTACATTACCAAAAAAAA [CACACA_negctrl_site1197]”, the “gcPBM binding intensity (ln)” value came out at 8.27 ± 0.39.
For “TATATATATAAATACACACACACACCCCAAAGCGTA [CACACA_site4211]” the value was 9.18 ± 0.46.
For “TATATATATGTATGATGTACATATATGCATATATAT [XGTACX_site3399]” the value was 8.54 ± 0.23; for “AAAAAACACGGACACACACACATATACATACATACA [CACACA_site5470]”, 9.07 ± 0.3.
Turning to “TTTTTTTTTAGAAAAACATGCATGTCCTAAAAATAA [TGCATGCA_site684]”, the “gcPBM binding intensity (ln)” value was 8.89 ± 0.27.
As to “TTGTATTATTATGTTGCACACATTTTATATAAAATA [CACACA_site3641]”, the “gcPBM binding intensity (ln)” value amounted to 9.06 ± 0.31.
For “ATATAAAAAAAAAAAAAAAAATATATATATATATAT [GTGCAC_negctrl_site251]”, the “gcPBM binding intensity (ln)” value came out at 10.2 ± 0.13.
As for “TGTATGTTTATTTATCGTACATATATATATATATAT [XGTACX_site7315]”, the figure is 10.2 ± 0.18.
As to “TTTTAATAATATGGATGTACATAAAAATAAATAAAT [XGTACX_site7937]”, the “gcPBM binding intensity (ln)” value was found to be 9.04 ± 0.38.
For “TACTTACACTGTTTTTGTACTTATTTCCCTTTTATT [XGTACX_site2158]”, the “gcPBM binding intensity (ln)” value came to 9.12 ± 0.6.
In the case of “GGAACAAATAATATCACACATATATATATATATATA [CACACA_site5670]”, the “gcPBM binding intensity (ln)” value was 10.3 ± 0.23.
As for “TAATTATATGTATACACACACATACATTTACATAAC [CACACA_site3238]”, the figure is 8.66 ± 0.52.
As for “AAGAACAGAACGTACACACACATATATATATATATA [CACACA_site3457]”, the figure is 10.2 ± 0.23.
For “ATGATATTATAAAAAAGTACATATGTATATAATTAT [XGTACX_site7652]” the value was 8.88 ± 0.45; for “TATATATATATATATAGTACATATTTATATATGAAA [XGTACX_site8488]”, 10.1 ± 0.36; for “TATAAATAAATACATACACACACATACATATATATA [CACACA_site9024]”, 8.71 ± 0.38.
With “TATTTGTTGTGAGTCACACATATATATATATATATA [CACACA_site4240]”, the “gcPBM binding intensity (ln)” value turned out to be 10.3 ± 0.42.
For “TATATATATATATATACACACACACCCACCAAAGCG [CACACA_site7904]” the value was 10.3 ± 0.26.
For “CATATAAATAAACACACACACACATATATATATATA [CACACA_site5309]”, the “gcPBM binding intensity (ln)” value amounted to 10.2 ± 0.29.
Consider “ATAAAAAAATATAAATGTACATATATATATATATAT [XGTACX_site5620]”, for which the “gcPBM binding intensity (ln)” value worked out at 10.2 ± 0.2.
For “TATGAATGGTTAAGTACACACATATTAATATATGTA [CACACA_site3490]” the value was 8.49 ± 0.45.
As for “CATATATAAAAAAACACACACATATATATATATATA [CACACA_site1195]”, the figure is 10.2 ± 0.61.
“TAAAAATTACTATATGAACACACATGATTAGATATA [CACACA_site9012]”: the “gcPBM binding intensity (ln)” value stood at 8.43 ± 0.49.
As to “GAACGCCATTCACATAAAGGGATACATAAATAAATA [XGTACX_negctrl_site330]”, the “gcPBM binding intensity (ln)” value is 8.4 ± 0.42.
For “ATATTGGAGCACAACACACACAAGTATATATATGGA [CACACA_site1546]” the value was 8.8 ± 0.47.
As to “TGTATTTTTAACATATGTACGAATAGCACGTGTTAT [XGTACX_site3640]”, the “gcPBM binding intensity (ln)” value is 8.89 ± 0.44.
Consider “ATATATATTTATATATGTACATATTTTTGTGTATTT [XGTACX_site1183]”, for which the “gcPBM binding intensity (ln)” value came out at 8.55 ± 0.43.
Turning to “TGTTTTATTATTTATAGTACATAAAAAAATATTGTA [XGTACX_site8963]”, the “gcPBM binding intensity (ln)” value was 8.25 ± 0.24.
As for “TATCGACATTTCATTTGTACATATATACATATATTT [XGTACX_site3346]”, the figure is 8.64 ± 0.42.
As for “AAAAAAAAAATTGAAAGTACACAAATGGGGTATTAT [XGTACX_site3960]”, the figure is 8.75 ± 0.35.
For “GTATATATGTATATGTGTACACATATTCTTAACTCA [XGTACX_site309]” the value was 8.88 ± 0.33; for “AAAAAATAAATAAACATAAATAAATAAATAAATATA [XGTACX_negctrl_site340]”, 8.49 ± 0.33; for “ACATGTACAGAAATTTATATATATATATATATATAT [CACACA_negctrl_site1584]”, 10.3 ± 0.33.
On to “ATATATATATATACATGTACATATATACATTATATT [XGTACX_site936]”, for which the “gcPBM binding intensity (ln)” value worked out at 9.99 ± 0.45.
For “TATATATATATGTGTACACATGTCGCATTTTTTTAT [CACACA_site4648]” the value was 10 ± 0.26.
For “TTTTTTTTTTCTCCTGCATGCAGCATTTATATATTA [TGCATGCA_site390]” the value was 10.3 ± 0.13; for “ATATAAATATAAACATGTACATATATATATATATAT [XGTACX_site2824]”, 10.3 ± 0.79.
Turning to “TTTATAATAAAATTTTTACACACTTTAAAAAAAAAA [CACACA_site8070]”, the “gcPBM binding intensity (ln)” value was 8.07 ± 0.37.
As for “TTTTTTATTAAATATATATAATAATAATAATTTGTA [CACACA_negctrl_site1719]”, the figure is 7.9 ± 0.37; as for “TTTTTTAAATGTATTAAAATTATATATATATATATA [GTGCAC_negctrl_site570]”, 10.2 ± 0.25; as for “TCCTTGCATTTTAAAACACACAAAAATTAATTGTTA [CACACA_site7152]”, 8.55 ± 0.32.
As for “AATATAATATAAGGATCACACACAAACACCCATATA [CACACA_site8084]”, the figure is 8.91 ± 0.61; as for “TATAAAAATAAAAAAAGTACACATAAAAATATATAT [XGTACX_site5189]”, 8.77 ± 0.33.
On to “TGTTCTAATTTTAATTGTACATATATACATATATAT [XGTACX_site7290]”, for which the “gcPBM binding intensity (ln)” value came out at 8.46 ± 0.35.
For “ATTCATCCAATAATGTGAATTATCATGATAAACTTA [TGCATGCA_negctrl_site406]” the value was 8.26 ± 0.43; for “TAATTTAAAAATTCCTGTACTCAGTTTTTTCTATTT [XGTACX_site4961]”, 8.48 ± 0.39; for “GTGCATATGTAGATATGTACATATTTATTTATTATT [XGTACX_site7343]”, 8.38 ± 0.16.
With “TTTATATAGAAACACACACACAAAAAAAAAAAAAAA [CACACA_site2646]”, the “gcPBM binding intensity (ln)” value amounted to 8.24 ± 0.52.
“TTTTTTTTGTAGAATTGTACTTATAAAATATATATA [XGTACX_site2116]”: the “gcPBM binding intensity (ln)” value came out at 8.19 ± 0.34.

Source of the values: the supplement of paper PMC11417369.
